Experimental data from ChEMBL document CHEMBL1961873, “Compounds: GSK PKIS; Assays: Nanosyn kinase panel” (2012).

What was measured:
[1] = molecular target: Mitogen-activated protein kinase 3 (Homo sapiens) (UniProt P27361); conditions: at 1 µM;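 also: values are mean percent inhibition of MAPK3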
[2] = molecular target: SRSF protein kinase 3 (Homo sapiens) (UniProt Q9UPE1); conditions: at 0.1 µM
[3] = molecular target: SRSF protein kinase 3 (Homo sapiens) (UniProt Q9UPE1); conditions: at 1 µM
[4] = molecular target: Mitogen-activated protein kinase 14 (Homo sapiens) (UniProt Q16539); conditions: at 0.1 µM
[5] = molecular target: Mitogen-activated protein kinase 14 (Homo sapiens) (UniProt Q16539); conditions: at 1 µM
[6] = molecular target: Mitogen-activated protein kinase 11 (Homo sapiens) (UniProt Q15759); conditions: at 0.1 µM
[7] = molecular target: Mitogen-activated protein kinase 11 (Homo sapiens) (UniProt Q15759); conditions: at 1 µM
[8] = molecular target: T1, Mitogen-activated protein kinase 13 (Homo sapiens) (UniProt O15264); conditions: at 0.1 µM
T1 sequence (whole entry): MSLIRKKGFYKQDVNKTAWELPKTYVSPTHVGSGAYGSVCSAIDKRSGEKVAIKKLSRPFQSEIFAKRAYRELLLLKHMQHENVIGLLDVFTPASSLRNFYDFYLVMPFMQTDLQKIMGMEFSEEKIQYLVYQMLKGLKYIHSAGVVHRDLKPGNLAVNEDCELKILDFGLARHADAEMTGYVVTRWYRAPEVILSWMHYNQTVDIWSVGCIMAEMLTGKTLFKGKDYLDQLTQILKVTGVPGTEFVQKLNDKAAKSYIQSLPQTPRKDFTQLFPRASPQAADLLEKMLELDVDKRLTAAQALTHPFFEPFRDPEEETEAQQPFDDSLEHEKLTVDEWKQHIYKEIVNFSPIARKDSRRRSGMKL

[9] = molecular target: T1, Mitogen-activated protein kinase 13 (Homo sapiens); conditions: at 1 µM
[10] = molecular target: T2, Mitogen-activated protein kinase 12 (Homo sapiens) (UniProt P53778); conditions: at 0.1 µM
T2 sequence (whole entry): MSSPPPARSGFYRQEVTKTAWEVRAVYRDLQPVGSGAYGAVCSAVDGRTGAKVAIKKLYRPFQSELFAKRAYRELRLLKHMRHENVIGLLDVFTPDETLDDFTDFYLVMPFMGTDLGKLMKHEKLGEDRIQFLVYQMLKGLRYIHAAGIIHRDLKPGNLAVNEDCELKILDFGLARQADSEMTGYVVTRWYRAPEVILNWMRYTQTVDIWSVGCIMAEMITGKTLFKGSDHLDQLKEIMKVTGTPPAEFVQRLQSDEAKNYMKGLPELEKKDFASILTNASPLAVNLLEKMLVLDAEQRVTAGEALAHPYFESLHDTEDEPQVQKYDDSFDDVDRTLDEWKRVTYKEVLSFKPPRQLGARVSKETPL

[11] = molecular target: T2, Mitogen-activated protein kinase 12 (Homo sapiens); conditions: at 1 µM
[12] = molecular target: SRSF protein kinase 1 (Homo sapiens) (UniProt Q96SB4); conditions: at 0.1 µM
[13] = molecular target: SRSF protein kinase 1 (Homo sapiens) (UniProt Q96SB4); conditions: at 1 µM
[14] = molecular target: Phosphatidylinositol 4,5-bisphosphate 3-kinase catalytic subunit alpha isoform (Homo sapiens) (UniProt P42336); conditions: at 0.1 µM
[15] = molecular target: Phosphatidylinositol 4,5-bisphosphate 3-kinase catalytic subunit alpha isoform (Homo sapiens) (UniProt P42336); conditions: at 1 µM
[16] = molecular target: T3, Phosphatidylinositol 4,5-bisphosphate 3-kinase catalytic subunit delta isoform (Homo sapiens) (UniProt O00329); conditions: at 0.1 µM
T3 sequence (whole entry): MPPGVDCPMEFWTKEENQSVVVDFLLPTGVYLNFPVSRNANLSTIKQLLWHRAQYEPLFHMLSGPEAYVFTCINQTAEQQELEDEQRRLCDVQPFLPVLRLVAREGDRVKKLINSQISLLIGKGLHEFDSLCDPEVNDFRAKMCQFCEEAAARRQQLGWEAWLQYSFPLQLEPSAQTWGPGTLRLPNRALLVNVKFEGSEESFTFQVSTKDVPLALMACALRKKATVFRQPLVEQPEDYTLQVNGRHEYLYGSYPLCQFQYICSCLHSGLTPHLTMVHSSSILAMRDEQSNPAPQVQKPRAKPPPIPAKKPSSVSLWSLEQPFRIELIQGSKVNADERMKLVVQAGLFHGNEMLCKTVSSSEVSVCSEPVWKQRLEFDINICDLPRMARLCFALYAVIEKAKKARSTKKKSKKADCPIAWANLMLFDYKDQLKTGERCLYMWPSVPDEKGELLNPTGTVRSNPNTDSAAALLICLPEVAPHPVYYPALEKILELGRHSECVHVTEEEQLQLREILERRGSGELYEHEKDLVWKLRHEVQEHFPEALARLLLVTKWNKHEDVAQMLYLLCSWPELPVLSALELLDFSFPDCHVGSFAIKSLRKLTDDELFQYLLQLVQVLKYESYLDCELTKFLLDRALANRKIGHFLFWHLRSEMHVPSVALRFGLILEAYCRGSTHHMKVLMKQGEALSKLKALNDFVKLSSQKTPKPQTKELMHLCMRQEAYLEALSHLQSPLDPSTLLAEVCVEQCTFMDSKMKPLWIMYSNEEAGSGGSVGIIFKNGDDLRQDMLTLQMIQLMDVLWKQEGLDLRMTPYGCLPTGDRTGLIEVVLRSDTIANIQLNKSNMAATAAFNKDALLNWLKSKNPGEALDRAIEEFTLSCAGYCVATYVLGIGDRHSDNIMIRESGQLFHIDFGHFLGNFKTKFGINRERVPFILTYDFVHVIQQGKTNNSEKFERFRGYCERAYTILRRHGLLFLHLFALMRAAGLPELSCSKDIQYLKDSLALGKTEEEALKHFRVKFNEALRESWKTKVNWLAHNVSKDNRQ

[17] = molecular target: T3, Phosphatidylinositol 4,5-bisphosphate 3-kinase catalytic subunit delta isoform (Homo sapiens); conditions: at 1 µM
[18] = molecular target: Phosphatidylinositol 4-kinase beta (Homo sapiens) (UniProt Q9UBF8); conditions: at 0.1 µM
[19] = molecular target: Phosphatidylinositol 4-kinase beta (Homo sapiens) (UniProt Q9UBF8); conditions: at 1 µM
[20] = molecular target: Sphingosine kinase 1 (Homo sapiens) (UniProt Q9NYA1); conditions: at 0.1 µM;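 also: mean percent inhibition of SPHK1 activity, measured within the GSK PKIS screening panel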
Sequence of Sphingosine kinase 1 (Homo sapiens) (Q9NYA1 whole entry): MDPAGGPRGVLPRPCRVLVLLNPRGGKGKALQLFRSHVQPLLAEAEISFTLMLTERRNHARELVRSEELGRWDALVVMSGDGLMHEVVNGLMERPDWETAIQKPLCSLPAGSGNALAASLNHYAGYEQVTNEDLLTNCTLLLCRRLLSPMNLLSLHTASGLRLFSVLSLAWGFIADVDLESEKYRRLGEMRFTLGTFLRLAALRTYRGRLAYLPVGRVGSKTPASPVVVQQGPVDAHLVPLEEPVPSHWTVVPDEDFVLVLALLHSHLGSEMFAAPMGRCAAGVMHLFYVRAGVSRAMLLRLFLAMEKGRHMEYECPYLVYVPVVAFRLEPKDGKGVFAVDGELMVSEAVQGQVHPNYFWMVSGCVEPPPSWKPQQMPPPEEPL

Sequence of SRSF protein kinase 1 (Homo sapiens) (Q96SB4 whole entry, canonical isoform): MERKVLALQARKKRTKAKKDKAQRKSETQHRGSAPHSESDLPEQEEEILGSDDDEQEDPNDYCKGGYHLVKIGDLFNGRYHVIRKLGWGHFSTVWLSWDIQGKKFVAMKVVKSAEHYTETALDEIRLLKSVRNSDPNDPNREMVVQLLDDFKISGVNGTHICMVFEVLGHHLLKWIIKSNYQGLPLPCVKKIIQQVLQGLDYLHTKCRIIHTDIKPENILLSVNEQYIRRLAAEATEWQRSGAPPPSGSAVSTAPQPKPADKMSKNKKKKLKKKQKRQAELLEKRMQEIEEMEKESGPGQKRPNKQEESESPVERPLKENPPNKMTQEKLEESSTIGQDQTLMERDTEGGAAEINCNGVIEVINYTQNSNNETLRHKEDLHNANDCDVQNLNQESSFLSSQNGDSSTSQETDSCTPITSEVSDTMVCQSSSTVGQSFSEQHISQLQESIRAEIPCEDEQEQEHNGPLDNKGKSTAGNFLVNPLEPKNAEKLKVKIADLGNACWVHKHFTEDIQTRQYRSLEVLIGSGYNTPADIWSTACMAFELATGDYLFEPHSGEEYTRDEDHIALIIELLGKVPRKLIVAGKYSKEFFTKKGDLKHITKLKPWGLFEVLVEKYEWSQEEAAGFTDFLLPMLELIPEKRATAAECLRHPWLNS
Sequence of Mitogen-activated protein kinase 14 (Homo sapiens) (Q16539 whole entry): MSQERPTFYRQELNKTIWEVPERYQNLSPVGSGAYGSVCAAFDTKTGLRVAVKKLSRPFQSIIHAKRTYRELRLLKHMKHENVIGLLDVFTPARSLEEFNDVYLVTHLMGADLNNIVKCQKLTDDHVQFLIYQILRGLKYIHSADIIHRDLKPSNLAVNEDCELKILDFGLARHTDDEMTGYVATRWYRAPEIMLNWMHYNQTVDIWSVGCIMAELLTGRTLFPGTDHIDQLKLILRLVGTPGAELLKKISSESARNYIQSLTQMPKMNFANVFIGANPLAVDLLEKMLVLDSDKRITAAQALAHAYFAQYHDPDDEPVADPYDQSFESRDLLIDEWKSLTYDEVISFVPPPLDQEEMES
Sequence of Phosphatidylinositol 4-kinase beta (Homo sapiens) (Q9UBF8 2-816 limits assumed): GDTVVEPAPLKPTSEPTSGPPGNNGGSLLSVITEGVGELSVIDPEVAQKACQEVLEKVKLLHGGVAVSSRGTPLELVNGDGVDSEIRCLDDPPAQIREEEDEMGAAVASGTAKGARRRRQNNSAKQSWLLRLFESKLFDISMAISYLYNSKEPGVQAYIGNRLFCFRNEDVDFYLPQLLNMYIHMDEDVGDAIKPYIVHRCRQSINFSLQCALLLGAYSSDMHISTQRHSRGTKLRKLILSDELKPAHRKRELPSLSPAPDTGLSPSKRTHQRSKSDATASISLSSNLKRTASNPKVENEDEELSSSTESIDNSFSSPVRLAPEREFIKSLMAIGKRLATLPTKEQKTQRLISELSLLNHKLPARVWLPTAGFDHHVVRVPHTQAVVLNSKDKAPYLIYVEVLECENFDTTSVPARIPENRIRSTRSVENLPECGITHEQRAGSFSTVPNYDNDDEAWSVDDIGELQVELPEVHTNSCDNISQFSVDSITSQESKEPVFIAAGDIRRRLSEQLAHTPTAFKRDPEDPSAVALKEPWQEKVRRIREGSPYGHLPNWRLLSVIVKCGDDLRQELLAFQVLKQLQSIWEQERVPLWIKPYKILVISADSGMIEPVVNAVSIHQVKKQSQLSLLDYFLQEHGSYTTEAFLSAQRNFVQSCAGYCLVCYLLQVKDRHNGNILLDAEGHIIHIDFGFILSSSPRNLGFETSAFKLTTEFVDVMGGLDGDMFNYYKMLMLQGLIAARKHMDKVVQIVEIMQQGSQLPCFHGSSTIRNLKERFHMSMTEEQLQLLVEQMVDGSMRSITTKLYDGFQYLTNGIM
Sequence of Mitogen-activated protein kinase 3 (Homo sapiens) (P27361 whole entry): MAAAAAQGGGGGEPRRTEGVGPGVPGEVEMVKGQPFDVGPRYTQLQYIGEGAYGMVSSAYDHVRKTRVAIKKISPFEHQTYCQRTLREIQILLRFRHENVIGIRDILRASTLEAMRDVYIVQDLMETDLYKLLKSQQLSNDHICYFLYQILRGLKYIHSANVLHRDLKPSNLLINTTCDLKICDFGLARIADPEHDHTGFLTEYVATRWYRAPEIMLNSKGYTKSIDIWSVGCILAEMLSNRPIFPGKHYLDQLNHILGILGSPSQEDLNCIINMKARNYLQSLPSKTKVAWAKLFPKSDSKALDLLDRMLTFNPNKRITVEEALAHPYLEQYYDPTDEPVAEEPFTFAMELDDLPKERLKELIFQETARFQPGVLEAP
Sequence of Phosphatidylinositol 4,5-bisphosphate 3-kinase catalytic subunit alpha isoform (Homo sapiens) (P42336 whole entry, canonical isoform): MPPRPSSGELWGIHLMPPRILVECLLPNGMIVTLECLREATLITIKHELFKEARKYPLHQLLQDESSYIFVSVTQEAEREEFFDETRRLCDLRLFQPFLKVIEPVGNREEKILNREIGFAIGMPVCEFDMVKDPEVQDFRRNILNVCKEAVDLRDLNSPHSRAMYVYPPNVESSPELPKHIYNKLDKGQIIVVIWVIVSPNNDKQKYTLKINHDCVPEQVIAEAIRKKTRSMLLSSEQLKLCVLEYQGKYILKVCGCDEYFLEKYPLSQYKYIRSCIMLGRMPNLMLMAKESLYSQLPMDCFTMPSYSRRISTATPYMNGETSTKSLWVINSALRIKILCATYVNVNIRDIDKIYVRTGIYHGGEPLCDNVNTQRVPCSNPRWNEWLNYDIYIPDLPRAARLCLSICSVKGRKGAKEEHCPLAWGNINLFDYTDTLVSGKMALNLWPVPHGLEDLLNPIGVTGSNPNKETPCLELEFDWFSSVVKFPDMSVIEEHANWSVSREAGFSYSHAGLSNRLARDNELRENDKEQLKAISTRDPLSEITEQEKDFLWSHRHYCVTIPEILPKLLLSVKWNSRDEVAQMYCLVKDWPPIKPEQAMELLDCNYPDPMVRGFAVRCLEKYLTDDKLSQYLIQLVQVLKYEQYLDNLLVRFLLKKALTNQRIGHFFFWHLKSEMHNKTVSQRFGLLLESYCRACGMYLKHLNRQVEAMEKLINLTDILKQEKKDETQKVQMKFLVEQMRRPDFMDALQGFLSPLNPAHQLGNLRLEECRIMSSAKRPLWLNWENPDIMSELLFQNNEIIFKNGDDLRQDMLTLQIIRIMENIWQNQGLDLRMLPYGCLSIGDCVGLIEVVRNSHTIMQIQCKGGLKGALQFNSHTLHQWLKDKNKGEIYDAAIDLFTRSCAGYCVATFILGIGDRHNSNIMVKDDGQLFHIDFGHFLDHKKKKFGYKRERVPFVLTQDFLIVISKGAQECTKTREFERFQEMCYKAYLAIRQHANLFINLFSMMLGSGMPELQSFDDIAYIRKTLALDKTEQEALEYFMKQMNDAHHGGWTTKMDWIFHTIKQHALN
Sequence of Mitogen-activated protein kinase 11 (Homo sapiens) (Q15759 whole entry): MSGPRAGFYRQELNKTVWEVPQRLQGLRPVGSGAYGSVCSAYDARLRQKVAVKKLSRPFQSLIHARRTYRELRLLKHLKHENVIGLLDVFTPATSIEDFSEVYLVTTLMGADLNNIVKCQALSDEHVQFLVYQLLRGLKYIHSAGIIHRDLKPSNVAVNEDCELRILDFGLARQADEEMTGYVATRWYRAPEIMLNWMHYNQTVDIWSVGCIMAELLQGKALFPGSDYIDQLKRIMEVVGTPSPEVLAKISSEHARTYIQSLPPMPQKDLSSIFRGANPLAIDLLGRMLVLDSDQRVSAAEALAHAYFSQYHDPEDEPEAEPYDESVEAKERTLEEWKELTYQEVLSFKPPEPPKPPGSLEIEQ
Sequence of SRSF protein kinase 3 (Homo sapiens) (Q9UPE1 whole entry): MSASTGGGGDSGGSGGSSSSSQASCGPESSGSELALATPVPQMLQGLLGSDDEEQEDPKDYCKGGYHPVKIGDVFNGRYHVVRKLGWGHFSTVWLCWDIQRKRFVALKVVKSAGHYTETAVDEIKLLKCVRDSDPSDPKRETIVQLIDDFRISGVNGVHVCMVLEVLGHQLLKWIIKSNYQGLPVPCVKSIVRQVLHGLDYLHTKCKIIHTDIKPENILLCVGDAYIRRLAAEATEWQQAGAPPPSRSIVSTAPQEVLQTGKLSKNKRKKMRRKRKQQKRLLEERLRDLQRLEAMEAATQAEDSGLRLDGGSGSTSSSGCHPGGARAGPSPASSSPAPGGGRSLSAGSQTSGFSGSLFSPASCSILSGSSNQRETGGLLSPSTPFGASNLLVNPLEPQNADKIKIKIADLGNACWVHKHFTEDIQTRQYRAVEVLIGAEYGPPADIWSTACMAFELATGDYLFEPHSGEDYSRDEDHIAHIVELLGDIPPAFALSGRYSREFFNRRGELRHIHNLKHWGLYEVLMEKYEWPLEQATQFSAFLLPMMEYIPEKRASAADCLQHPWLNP

SMILES | inhibition [1] [%] | inhibition [2] [%] | inhibition [3] [%] | inhibition [4] [%] | inhibition [5] [%] | inhibition [6] [%] | inhibition [7] [%] | inhibition [8] [%] | inhibition [9] [%] | inhibition [10] [%] | inhibition [11] [%] | inhibition [12] [%] | inhibition [13] [%] | inhibition [14] [%] | inhibition [15] [%] | inhibition [16] [%] | inhibition [17] [%] | inhibition [18] [%] | inhibition [19] [%] | inhibition [20] [%]
CS(=O)(=O)CCNCc1ccc(-c2ccc3ncnc(Nc4ccc(OCc5ccccc5)c(Br)c4)c3c2)o1 | 4.46 | -5.29 | -0.77 | 6.51 | 5.46 | 3.98 | 5.45 | 4.88 | 3.53 | 3.43 | 3.4 | -3.23 | -2.26 | 3.6 | 1.93 | 0.72 | 2.81 | -4.04 | -0.22 | -0.92
COc1cc(C)c(N(C)C(=O)CN(C)C)cc1Nc1nc(Nc2cccc(F)c2C(N)=O)c2cc[nH]c2n1 | 2.25 | 1.68 | 1.28 | -0.82 | 3.91 | 2.56 | 0.98 | 1 | 1.9 | 0.25 | 1.09 | -1.96 | -3.38 | 0.08 | -0.5 | 0.21 | 1.56 | 3.54 | 0.7 | 0.03
CNC(=O)c1cncc(/C=C/c2c(C)cccc2C)c1 | 3.65 | -0.82 | 2.87 | 1.86 | 7.55 | 0.94 | 2.24 | -0.85 | -0.13 | -0.99 | -0.37 | 0.32 | 0.21 | -1.85 | -3.99 | -1.64 | -1.98 | 3.95 | 0.59 | 0.03
C/C(Nc1ccc(S(N)(=O)=O)cc1)=C1/C(=O)Nc2ccccc21 | 0.88 | -1.51 | -1.15 | 2.61 | 3.43 | 1.67 | 7.87 | -0.85 | -1.14 | -1.08 | -1.66 | 2.04 | 1.41 | 0.42 | 1.42 | 2.42 | 3.52 | -1.12 | -0.13 | -1.38
CCS(=O)(=O)c1ccc(OC)c(Nc2ncc(-c3cccc(-c4ccccc4F)c3)o2)c1 | 0.15 | 0.74 | 1.45 | 5.17 | 8.57 | 0.03 | 4.77 | 3.85 | -0.94 | -2.59 | 0.18 | 0.1 | 2.33 | 1.85 | 2.73 | 2.24 | 5.89 | -1.01 | -4.05 | 4.17
CCC(=O)Nc1ccc(C)c(-c2ccc(C(=O)NCC3CC3)cc2)c1 | 1.57 | -1.41 | -1.57 | 20.1 | 62.9 | 6.54 | 36.8 | 3.68 | 3.22 | 2.95 | 4.44 | -3.31 | -2.74 | 2.7 | 0.64 | 0.57 | -0.59 | -0.74 | -0.15 | -3.42
NC(=O)c1cc(-c2ccc(F)cc2)cc(-c2ccncc2)c1N | 3.05 | -2.8 | -1.27 | 6.13 | 8.6 | 2.26 | 5.45 | 2.57 | 3.93 | 4.51 | 3.29 | -2.19 | -2.78 | 3.84 | 22.8 | 2.48 | 4.83 | -4.18 | -2.52 | -2.79
COc1ccc2ncn(-c3cc(O[C@H](C)c4ccccc4Cl)c(C(N)=O)s3)c2c1 | 3.04 | -3.56 | -0.27 | 6.99 | 6.3 | 2.23 | 4.3 | 5.14 | 4.31 | 3.31 | 4.09 | -1.6 | -1.38 | 3.9 | 4.87 | 1.95 | 17.5 | 1.3 | -2.87 | 1.65
COc1ccc2cc(-c3c(-c4ccncc4)nc(-c4ccc([S+](C)[O-])cc4C)n3C)ccc2c1 (stereo not given) | 0.97 | -0.41 | 0.96 | 8.81 | 8.45 | -1.91 | 9.09 | 0.73 | -0.19 | -2.44 | -0.09 | -0.31 | -0.89 | -2.02 | -0.83 | -2.38 | -1.78 | 2.91 | -0.88 | -0.09
COc1cc2ncn(-c3cc(OCCc4ccccc4)c(C(N)=O)s3)c2cc1OC | 0.82 | -1.68 | 0.18 | 4.09 | 13.1 | 3.65 | 2.87 | 4.25 | 1.8 | -0.53 | 1.89 | -2.73 | -4.19 | 2.08 | 3.83 | 2.55 | 5.55 | -0.92 | 3.17 | -0.54
CCS(=O)(=O)c1ccc(OC)c(Nc2ncc(-c3ccccc3Cl)o2)c1 | 0.91 | 0.64 | 3.28 | 7.68 | 12.2 | 2.55 | 5.3 | 1.24 | 1.41 | 5.31 | -0.19 | -0.98 | 0.67 | -0.1 | -1.53 | 2.13 | 1.67 | 3.2 | -6.4 | -0.2
FC(F)(F)c1cccc(Nc2nccc(-c3cnn4nc(-c5ccccc5)ccc34)n2)c1 | 3 | -2.14 | 1.08 | 3.54 | 1.79 | 3.08 | 3.39 | 1.85 | 0.28 | 1.53 | 1.51 | -2.07 | -0.92 | 2.52 | 8.98 | -0.34 | 8.75 | -0.22 | -1.63 | 1.87
O=C(Nc1n[nH]c2cc(-c3cc(F)ccc3F)ccc12)C1CC1 | 0.63 | -2.33 | -2.21 | 1.76 | 8.79 | 3.95 | 7.57 | -0.68 | 4.17 | 0.34 | 2.66 | -2.08 | -4.65 | 1.92 | 3.65 | 2.22 | 4.33 | -2.33 | 3.14 | 0.01
